These results are taken from PubChem BioAssay AID1210 (NMMLSC, 2008).

The assay has as its target Estrogen receptor beta (Homo sapiens) (UniProt Q92731). The assay can be described thus: ERbeta ligand binders by competition, primary screen, cell-based, Cos7 ERbeta-GFP, flow cytometry (AID 1210).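 Note: 0% = DMSO vehicle wells and 100% = complete loss of labeled estradiol signal.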 The following applies: fluorescent estrogen binding, stronger effect = higher value.
[1] abbreviates: ligand binding inhibition, at 0.1 µM.

Activity calls are given as the source filed them.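 Rule for the calls: active = blocks over 70% of labeled estradiol binding at 10 µM, or over a set limit at 100 nM; inactive = the rest.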

Estrogen receptor beta (Homo sapiens), sequence (Q92731 whole entry, looked up): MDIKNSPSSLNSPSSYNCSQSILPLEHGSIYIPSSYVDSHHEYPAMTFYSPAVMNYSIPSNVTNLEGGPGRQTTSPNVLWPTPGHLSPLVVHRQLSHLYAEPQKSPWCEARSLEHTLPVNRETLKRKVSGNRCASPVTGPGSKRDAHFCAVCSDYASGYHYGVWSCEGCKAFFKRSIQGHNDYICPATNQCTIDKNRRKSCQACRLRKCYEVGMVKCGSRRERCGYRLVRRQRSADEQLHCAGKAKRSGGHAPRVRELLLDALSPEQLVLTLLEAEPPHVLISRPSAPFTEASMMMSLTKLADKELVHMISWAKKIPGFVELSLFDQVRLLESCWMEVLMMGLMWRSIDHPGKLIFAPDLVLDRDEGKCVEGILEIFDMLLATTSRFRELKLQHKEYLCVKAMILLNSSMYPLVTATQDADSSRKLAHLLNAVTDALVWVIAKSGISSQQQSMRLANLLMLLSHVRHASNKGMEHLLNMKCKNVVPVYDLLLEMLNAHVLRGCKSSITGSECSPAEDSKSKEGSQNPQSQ

Broadly, the inhibition is the percentage by which the read-out fell short of the control. With `Clc1ccc2nc(-c3ccccn3)c(Nc3ccc4c(c3)OCO4)n2c1`, the inhibition is 60% (inactive) (at 10 µM) and 2% under setting [1].

Regarding `O=C(Nc1ccccc1[N+](=O)[O-])C1=C(O)CCn2c1nc1ccccc12`, the inhibition was 37% (inactive) (at 10 µM) and 46% under setting [1].

`Cc1noc(C)c1COc1ccc(C(=O)OCC(=O)N2c3ccccc3NC(=O)C2(C)C)cc1`: the inhibition reads like this: (at 10 µM) 42% (inactive); under setting [1], 30%.

For the molecule `Cc1noc(C)c1COC(=O)c1cc2c3ccccc3n(C)c2s1`, the inhibition was 59% (inactive) (at 10 µM) and 4% under setting [1].

Turning to `COc1cc(NC(=O)c2cccs2)c(C(=O)OCC(=O)NCc2ccco2)cc1OC`, the inhibition is, setting by setting: (at 10 µM) 41% (inactive); under setting [1], 47%.

As for `Cc1ccc(C)n1-c1sccc1C(=O)O`, the inhibition is, setting by setting: (at 10 µM) 18% (inactive); under setting [1], 26%.

With `O=c1cc(O)c2c(=O)n(-c3ccccc3)c3c(c2o1)CCCCCC3`, the inhibition is, setting by setting: (at 10 µM) 59% (inactive); under setting [1], 2%.

Regarding `C/C(=N\Nc1ccc([N+](=O)[O-])cc1)c1cccc(N)c1`, the inhibition is 14% (inactive) (at 10 µM) and 24% under setting [1].

In the case of `Oc1ccccc1N=Nc1nc(-c2ccccc2)c(-c2ccccc2)[nH]1`, the inhibition is 36% (inactive) (at 10 µM) and 36% under setting [1].

For `COc1ccc(OC)c(N2C(=O)[C@@H]3C(c4ccccc4Cl)=NO[C@@H]3C2=O)c1`, the inhibition runs as follows: (at 10 µM) 52% (inactive); under setting [1], 30%.

Turning to `Cc1ccc(C(=O)Nc2nc(-c3cccnc3)cs2)o1`, the inhibition (at 10 µM) is 15% (inactive) and the inhibition under setting [1] was determined as 43%.

Regarding `CC1(C)CC(=O)c2c(oc3cc(O)c(O)cc23)C1`, the inhibition (at 10 µM) is 11% (inactive) and the inhibition under setting [1] worked out at 3%.

Regarding `O=C(COC(=O)CCC(=O)c1cccs1)NCc1ccco1`, the inhibition reads like this: (at 10 µM) 54% (inactive); under setting [1], 12%.

For `CSC1=N/C(=C\c2ccc(Br)o2)C(=O)S1`, the inhibition was 26% (inactive) (at 10 µM) and 43% under setting [1].

As for `O=C1C(c2ccnc3ccccc23)=C(O)c2ccccc21`, the inhibition (at 10 µM) was 60% (inactive) and the inhibition under setting [1] was 18%.
